Holding throughout (conditions): compound concentration in added solution (µM; 5 µl added to 20 µl cells): 10; 18 h
The test system of experiment [1] is A431. Briefly: LBPA endosome anti-LBPA integrated intensity (sum per cell), Z-score; higher = more LBPA staining. Summed up: (§1)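 After 18 h on 5 µl of 10 µM compound solution in duplicate 384-well imaging plates, HeLa MZ or A431 cells, seeded at 3,500 per well in 20 µl, were fixed with 4% PFA. They were then labelled with 6C4 anti-LBPA antibody, filipin, propidium iodide and CellTracker green, and four 20× fields were recorded per well. Integrated LBPA or filipin intensity per cell, whole-cell or within LBPA endosomes, came from MetaXpress segmentation and was normalised to Z-scores in AcuityXpress.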

The test system of experiment [2] is HeLa MZ. Described as above. Summed up: as §1
Experiment [3] deals with A431. Briefly: whole-cell filipin (free cholesterol) integrated intensity, Z-score; higher = more cholesterol staining. Summed up: as §1
The subject of experiment [4] is HeLa MZ. Described as above. The essentials:
as §1

The subject of experiment [5] is A431. Briefly: filipin (cholesterol) integrated intensity within LBPA endosomes, Z-score; higher = more cholesterol in LBPA endosomes. The essentials:
as §1

The test system of experiment [6] is HeLa MZ. Described as above. The essentials: as §1

Counter-ions that a name gives are not always drawn.

For the molecule `O=C(O)Cc1ccccc1Nc1c(Cl)cccc1Cl` [Diclofenac sodium], the “LBPA endosome anti-LBPA integrated intensity (z-score)” value in experiment [1] is -0.542; in experiment [2], -0.789. The “whole-cell filipin (z-score)” value in experiment [3] was -0.65; in experiment [4] it was -0.702. Besides, the “filipin (z-score)” value in experiment [5] was -0.505; in experiment [6], -0.603.
As for `Oc1c(I)cc(Cl)c2cccnc12` [Clioquinol], the “LBPA endosome anti-LBPA integrated intensity (z-score)” value in experiment [1] is -0.492; in experiment [2], -0.976. Further, the figures for the “whole-cell filipin (z-score)” value in experiment [3] and in experiment [4] were -0.314 and 0.216, respectively. The “filipin (z-score)” value in experiment [5] is -0.526; in experiment [6], -0.604.
Consider `OC(CCN1CCCCC1)(c1ccccc1)C1CCCCC1` (configuration not stated) [Trihexyphenidyl-D,L Hydrochloride], for which the “LBPA endosome anti-LBPA integrated intensity (z-score)” value in experiment [1] came out at 1.27; in experiment [2], 1.51. Also, the “whole-cell filipin (z-score)” value was 0.138 in experiment [3] and -0.301 in experiment [4]. Also, the “filipin (z-score)” value was 0.357 in experiment [5] and 0.149 in experiment [6].
With `NC1CCN(c2c(F)cc3c(=O)c(C(=O)O)cn(C4CC4)c3c2Cl)C1` (configuration not stated) [Clinafloxacin], the results for the “LBPA endosome anti-LBPA integrated intensity (z-score)” value in experiment [1] and in experiment [2] were -0.36 and 0.512, respectively. In addition, the “whole-cell filipin (z-score)” value in experiment [3] was -0.328; in experiment [4], -0.333. Further, the results for the “filipin (z-score)” value in experiment [5] and in experiment [6] were -0.437 and -0.286, respectively.
Turning to `C[C@H]1C[C@H]2[C@@H]3CCC4=CC(=O)C=C[C@]4(C)[C@@]3(F)[C@@H](O)C[C@]2(C)[C@@]1(O)C(=O)CO` [Betamethasone], the “LBPA endosome anti-LBPA integrated intensity (z-score)” value in experiment [1] is -0.442; in experiment [2], -0.354. Besides, the “whole-cell filipin (z-score)” value in experiment [3] is -0.547; in experiment [4], -0.354. The “filipin (z-score)” value in experiment [5] was -0.536; in experiment [6], -0.463.
For the molecule `COc1ccc(OC)c(C(O)CNC(=O)CN)c1` (configuration not stated) [Midodrine hydrochloride], the “LBPA endosome anti-LBPA integrated intensity (z-score)” value in experiment [1] was -0.477; in experiment [2] it was -0.609. The “whole-cell filipin (z-score)” value in experiment [3] is -0.887; in experiment [4], -1.05. For the same molecule, the “filipin (z-score)” value in experiment [5] was -0.605; in experiment [6], -0.723.
As for `Cc1ccc(C)c(OCCCC(C)(C)C(=O)O)c1` [Gemfibrozil], the “LBPA endosome anti-LBPA integrated intensity (z-score)” value in experiment [1] is -0.639; in experiment [2], -0.782. For the same molecule, the “whole-cell filipin (z-score)” value in experiment [3] is -0.695; in experiment [4], -0.706. The “filipin (z-score)” value in experiment [5] was -0.635; in experiment [6], -0.699.
On to `CC(CN1c2ccccc2Sc2ccccc21)N(C)C` (configuration not stated) [Promethazine hydrochloride], for which the figures for the “LBPA endosome anti-LBPA integrated intensity (z-score)” value in experiment [1] and in experiment [2] were 2.24 and 1.7, respectively. Moreover, the “whole-cell filipin (z-score)” value in experiment [3] was found to be 2.37; in experiment [4], 0.806. The “filipin (z-score)” value in experiment [5] came out at 2.23; in experiment [6], 1.73.
For `C=CCSCC1Nc2cc(Cl)c(S(N)(=O)=O)cc2S(=O)(=O)N1` (configuration not stated) [Althiazide], the “LBPA endosome anti-LBPA integrated intensity (z-score)” value in experiment [1] is -0.575; in experiment [2], -1.6. Also, the “whole-cell filipin (z-score)” value was -0.613 in experiment [3] and -0.588 in experiment [4]. The “filipin (z-score)” value in experiment [5] was -0.491; in experiment [6], -0.642.
As for `CNCCc1ccccn1` [Betahistine mesylate], the “LBPA endosome anti-LBPA integrated intensity (z-score)” value in experiment [1] was -0.418; in experiment [2], -0.427. Also, the figures for the “whole-cell filipin (z-score)” value in experiment [3] and in experiment [4] were -0.443 and -0.285, respectively. The “filipin (z-score)” value was -0.457 in experiment [5] and -0.6 in experiment [6].
`Nc1cc(N2CCCCC2)nc(N)[n+]1[O-]` [Minoxidil]: the “LBPA endosome anti-LBPA integrated intensity (z-score)” value was -0.316 in experiment [1] and -0.257 in experiment [2]. Besides, the “whole-cell filipin (z-score)” value in experiment [3] is -0.274; in experiment [4] it was 0.345. Moreover, the figures for the “filipin (z-score)” value in experiment [5] and in experiment [6] were -0.426 and -0.263, respectively.
Regarding `CN1CCN2c3ncccc3Cc3ccccc3C2C1` (configuration not stated) [Mirtazapine], the entries for the “LBPA endosome anti-LBPA integrated intensity (z-score)” value in experiment [1] and in experiment [2] were -0.296 and 0.0872, respectively. In addition, the “whole-cell filipin (z-score)” value in experiment [3] is -0.206; in experiment [4], 0.74. Further, the “filipin (z-score)” value in experiment [5] was -0.391; in experiment [6], 0.392.
Take `CN(C)CC/C=C1/c2ccccc2Sc2ccc(Cl)cc21` [Chlorprothixene hydrochloride]: the “LBPA endosome anti-LBPA integrated intensity (z-score)” value in experiment [1] is 4.13; in experiment [2], 2.63. Besides, the “whole-cell filipin (z-score)” value stood at 1.46 in experiment [3] and 0.54 in experiment [4]. In addition, the figures for the “filipin (z-score)” value in experiment [5] and in experiment [6] were 2.61 and 2.32, respectively.
For `CN(C)C(=O)C(CCN1CCC(O)(c2ccc(Cl)cc2)CC1)(c1ccccc1)c1ccccc1` [Loperamide hydrochloride], the entries for the “LBPA endosome anti-LBPA integrated intensity (z-score)” value in experiment [1] and in experiment [2] were 2.04 and 1.35, respectively. In addition, the “whole-cell filipin (z-score)” value was 0.703 in experiment [3] and 1.87 in experiment [4]. The “filipin (z-score)” value stood at 3.45 in experiment [5] and 3.57 in experiment [6].
Turning to `CO[C@@]1(NC(=O)Cc2cccs2)C(=O)N2C(C(=O)O)=C(COC(N)=O)CS[C@@H]21` [Cefoxitin sodium salt], the “LBPA endosome anti-LBPA integrated intensity (z-score)” value was -0.479 in experiment [1] and 0.482 in experiment [2]. The results for the “whole-cell filipin (z-score)” value in experiment [3] and in experiment [4] were -0.426 and -0.439, respectively. Further, the “filipin (z-score)” value was -0.487 in experiment [5] and -0.515 in experiment [6].
Take `C[N+](C)(C)CCOC(N)=O` [Carbachol]: the “LBPA endosome anti-LBPA integrated intensity (z-score)” value is -0.538 in experiment [1] and -0.848 in experiment [2]. In addition, the results for the “whole-cell filipin (z-score)” value in experiment [3] and in experiment [4] were -0.548 and -0.381, respectively. For the same molecule, the “filipin (z-score)” value is -0.44 in experiment [5] and -0.42 in experiment [6].
As to `Clc1ccc(CCC(Cn2ccnc2)Sc2c(Cl)cccc2Cl)cc1` (configuration not stated) [Butoconazole nitrate], the “LBPA endosome anti-LBPA integrated intensity (z-score)” value was 1.95 in experiment [1] and 2.23 in experiment [2]. Besides, the “whole-cell filipin (z-score)” value was found to be 1.71 in experiment [3] and 2.17 in experiment [4]. For the same molecule, the “filipin (z-score)” value amounted to 2.22 in experiment [5] and 2.14 in experiment [6].

The values are drawn from the supplement of paper PMC6607015.
